# Experimental data as given in PubChem BioAssay AID1671189 (National Center for Advancing Translational Sciences (NCATS), 2021).
# “And” between values parts separate entries of the source, which are not always exact repeats. Identical values can stand only once. About 70 (6%) of roughly 1,100 compounds were called active. Not shown: some 22% with an inconclusive outcome. The sample holds actives, similar compounds and a random draw of the others, so the mix is not that of the screen. Calls come from the whole dose curve; as a rule, active = well fitted curve in the direction sought with a large enough effect; inconclusive = small, poorly fitted or top-dose-only effect, or another doubt; inactive = no such curve, though single readings can be large or run the other way.
# Biological target: Polyunsaturated fatty acid lipoxygenase ALOX12 (Homo sapiens) (UniProt P18054)
# Experiment: Confirmatory qHTS assay for inhibitors of human arachidonate 12S-lipoxygenase (ALOX12): Round 2
# Conditions: purified human 12-LOX, xylenol orange absorbance; series mostly up to 125 µM; activity change, negative = inhibition: at the top concentration
# Outline: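 Purified human enzyme (150 nM) in 25 mM Hepes, 0.01% Triton X-100, pH 7.0, preincubated 15 min with compound, then 40 uM arachidonic acid for 30 min at room temperature. Hydroperoxide detected by Fe-XO, read as 573/405 nm absorbance ratio.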
# % is set by controls: 0 for no effect and ±100 for the full control effect; potency is the fitted concentration of half-maximal effect.
# Chain of Polyunsaturated fatty acid lipoxygenase ALOX12 (Homo sapiens) (P18054 whole entry, looked up): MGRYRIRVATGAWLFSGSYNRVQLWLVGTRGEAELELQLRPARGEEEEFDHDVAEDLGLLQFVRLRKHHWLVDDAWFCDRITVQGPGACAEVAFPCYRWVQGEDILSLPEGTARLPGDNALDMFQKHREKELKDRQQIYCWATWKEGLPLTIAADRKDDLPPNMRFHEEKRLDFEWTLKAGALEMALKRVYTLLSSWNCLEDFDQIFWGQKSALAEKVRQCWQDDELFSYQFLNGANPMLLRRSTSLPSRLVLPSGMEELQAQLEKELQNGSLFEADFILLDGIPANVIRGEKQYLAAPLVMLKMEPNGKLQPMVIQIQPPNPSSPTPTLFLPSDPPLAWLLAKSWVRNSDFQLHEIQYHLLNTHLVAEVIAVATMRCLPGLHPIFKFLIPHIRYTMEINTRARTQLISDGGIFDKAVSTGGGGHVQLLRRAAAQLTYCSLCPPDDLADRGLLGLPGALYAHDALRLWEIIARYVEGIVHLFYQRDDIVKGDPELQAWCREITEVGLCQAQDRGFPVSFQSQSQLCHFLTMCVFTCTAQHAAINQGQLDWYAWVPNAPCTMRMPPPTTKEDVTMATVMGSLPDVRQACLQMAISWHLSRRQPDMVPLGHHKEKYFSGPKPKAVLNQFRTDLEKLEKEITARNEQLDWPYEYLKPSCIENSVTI
Compound,"activity change, negative = inhibition",Potency
Nc1cc(-c2ccccc2)ccc1O,–,0.273 µM (active)
O=[S+]([O-])(c1ccccc1)N1CC(Oc2ccc(F)c(F)c2)C1,-14.7% (inactive),–
C[S+](=O)([O-])N1CC2(Cc3ccccc3NC2=O)C1,-1.61% (inactive),–
Cc1cc(C(=O)NC2CC2)c2c(C3CCNCC3)noc2n1,-1.86% (inactive),–
CNCCN1C(=O)CC[C@H]2CN(C(=O)c3ccc(Cl)cn3)CC[C@H]21,-6.14% [at 64.5 µM] (inactive),–
CCCCNc1oc(-c2cccc3ccccc23)nc1C#N,–,19.3 µM (active)
CC(=O)Nc1ccc(CN2CCC(c3nc4ccc(C)cc4c(=O)[nH]3)CC2)cc1,-13.7% (inactive),–
CC(=O)NC(C)c1cc(Cl)c2cccnc2c1O (stereo not drawn),–,6.85 µM (active)
Cc1cc(C(=O)NC2CCNCC2)c2c(C3CCNCC3)noc2n1,-7.39% (inactive),–
C[C@]1(CO)[C@H]2Cc3sc(NC(=O)c4ccnc(Cl)c4)nc3[C@@H](CC(=O)O)[C@]2(C)CC[C@H]1O,-0.718% [at 64.5 µM] (inactive),–
COC(=O)[C@@H]1Cc2nc[nH]c2CN1C1CCOCC1,10.7% [at 233 µM] (inactive),–
Cc1ccc2nc(C3CCCN(Cc4ccccc4)C3)[nH]c(=O)c2c1 (stereo not drawn),-22% (inactive),–
O=Cc1ccccc1-c1ccc(O)cc1,-36% [at 233 µM] (inactive),–
O=C(CCC[C@H]1NC[C@@H]2CC1CN(Cc1ccccc1)C2)NCc1ccc(F)cc1,-6.95% [at 64.5 µM] (inactive),–
O=C1CCN(C(=O)[C@@H]2CCCN2Cc2ccc(C(F)(F)F)cc2)CCCCCCN1,0.301% [at 64.5 µM] (inactive),–
O=C1Nc2ccccc2CN(CC2CCCCC2)C12CCNCC2,–,49.4 µM (active)
O=C(c1ccccn1)N1CCn2c(nn(-c3ccc(Cl)cc3)c2=O)C1,-8.97% (inactive),–
O=C(c1ccc(C(F)(F)F)cc1)N1CCc2nc(C3CC3)nc(-c3ccc(Cl)cc3)c2C1,-19.2% (inactive),–
COc1ccc(CNc2ncnc3c2CN(C2CCNCC2)C(=O)CN3C)cc1,-18.4% (inactive),–
CN1CC(=O)N(C2CCCNC2)Cc2c1ncnc2N1CCN(Cc2ccccc2)CC1 (stereo not drawn),-24.9% (inactive),–
CC(=O)NC1(C)CCN(Cc2cnc(-c3ccccc3OCc3ccccc3)s2)CC1,–,4.47 µM (active)
CN(C)CCCC(=O)N1Cc2ccccc2CC2(CCCCN2Cc2ccccc2)C1 (stereo not drawn),-27.8% (inactive),–
O=C1N[C@@H]2CCN(S(=O)(=O)c3ccc(Cl)cc3)[C@@H]2C(=O)N1c1ccc(Oc2ccccc2)cc1,–,7.94 µM (active)

Compound,"activity change, negative = inhibition",Potency
C1CNCC(c2nc(C3CCOCC3)no2)C1 (stereo not drawn),-7.31% [at 64.5 µM] (inactive),–
O=C(Nc1ccc(-c2cccc(F)c2)cc1)C1CCCN1Cc1cnc[nH]1 (stereo not drawn),13.7% [at 64.5 µM] (inactive),–
O=C(O)c1cccc(-c2cnc3ccccc3c2)c1,-20.4% (inactive),–
O=C(NC1CCCCC1)O[C@@H]1CO[C@H]2[C@@H]1OC[C@@H]2n1nnnc1SCc1ccco1,–,7.08 µM (active)
CC(=O)N1CCN(C(=O)CSCC(=O)O)C[C@H]1C(=O)N[C@H]1CCCNC1=O,-4.79% [at 64.5 µM] (inactive),–
CNc1oc(-c2ccc(Cl)c(Cl)c2)nc1C#N,-1.38% [at 64.5 µM] (inactive),–
CNCc1ccccc1OC(F)(F)F,-3.02% (inactive),–
CN1CC(=O)N(C2CCCNC2)Cc2c(NC3CCC3)ncnc21 (stereo not drawn),-14.2% (inactive),–
C=CCNC(=O)[C@@H]1Cc2cn(CC#CC)c3cccc(c23)[C@H](CC(C)C)N1,24% [at 64.5 µM] (inactive),–
CCC(=O)NC(c1cccs1)c1cc(Cl)c2cccnc2c1O (stereo not drawn),–,1.93 µM (active) and 4.85 µM (active) and 2.43 µM (active)
COc1ccc(-c2nc(C3CC3)nc3c2CCN(C(=O)c2ccc(C(F)(F)F)cc2)CC3)cc1,-23.3% (inactive),–
CC(C)C[C@@H](N)C(=O)O,-4.33% (inactive),–
COc1ccc(N2CC3CCC(C2)N3Cc2cccc(Cl)c2)cc1,-10.1% (inactive),–
CCC(=O)N1Cc2ccccc2CC2(CCCN(CC3CCNCC3)C2)C1 (stereo not drawn),-7.83% (inactive),–
Nc1ccccc1CN1CCCC2(Cc3ccccc3CNC2=O)C1 (stereo not drawn),-0.411% (inactive),–
CC(C)Nc1ncnc2c1CN(C1CCCNC1)C(=O)CN2C (stereo not drawn),-17.1% (inactive),–
C[S+](=O)([O-])N1Cc2ccccc2OC2(CCN(C(=O)c3ccc(N)nc3)CC2)C1,-11.4% (inactive),–
O=S(=O)(Nc1ncc(CN2CC[C@H]3CNC[C@H]32)cn1)c1ccccc1,-2.77% [at 64.5 µM] (inactive),–
O=C1NCc2ccccc2CC12CCN(Cc1cc(O)cc(O)c1)C2 (stereo not drawn),-15% (inactive),–
c1ccc(COCCCc2cnc[nH]2)cc1,-4.41% (inactive),–
O=C(OCC#CCSc1nnc(-c2cccc3ccccc23)o1)c1ccsc1,-10.6% [at 64.5 µM] (inactive),–
O=Cc1ccc(-c2ccc(O)cc2)cc1,-27.2% [at 233 µM] (inactive),–
CN1CCC(C(=O)N2Cc3ccccc3OC3(CCN(C(=O)N(C)C)CC3)C2)CC1,-22.8% (inactive),–

Compound,"activity change, negative = inhibition",Potency
CN1CC(=O)N(C2CCNCC2)Cc2c(NC3CCCCCC3)ncnc21,-12.8% (inactive),–
COc1cccc(-c2ccc(CN)cc2)c1,-0.015% (inactive),–
Cc1cccc(CN2CCN(Cc3nc(-c4ccco4)oc3C)C(C)C2=O)c1 (stereo not drawn),-7.87% [at 64.5 µM] (inactive),–
CC(=O)NC(c1cccs1)c1cc(Br)c2cccnc2c1O (stereo not drawn),6.7% [at 64.5 µM] (inactive),–
CC(C)c1ccc(CNC(=O)C2CCN(c3cc(C(F)(F)F)ncn3)CC2)cc1,3.84% [at 64.5 µM] (inactive),–
CCNC(=O)N[C@@H]1C=C[C@@H](c2c(C)nn(-c3ccc(OC)cc3)c2C)C1,2.01% [at 64.5 µM] (inactive),–
NC(=O)c1cccc(CN2CCC3(CC2)Cc2ccccc2N(C(=O)c2ccc(Cl)cc2)C3)c1,–,22.1 µM (active)
O=C(c1ccc(Cl)cc1)N1CC2(CCCN(Cc3ccccn3)C2)Cc2ccccc21 (stereo not drawn),-27.8% (inactive),–
O=C(OCC#CCSc1nnc(-c2cccc3ccccc23)o1)c1sccc1Cl,8.4% [at 64.5 µM] (inactive),–
C[S+](=O)([O-])N1Cc2ccccc2CC2(CCCCN2CC2CCNCC2)C1 (stereo not drawn),-4.25% (inactive),–
Cc1cccc(-c2cnc3n[nH]c(-c4ccc5c(c4)OCO5)c3n2)c1,-11.5% [at 64.5 µM] (inactive),–
CC(C)NC(=O)N1CCC2(CC1)CN(C(=O)Cc1c[nH]c3ccccc13)CCO2,-6.28% (inactive),–
Cc1cc(C(=O)N2CCC(F)CC2)c2c(C3CCCN3)noc2n1 (stereo not drawn),-10.6% (inactive),–
O=C1NC(=NC2CCCC2)C2(CCN(CC3CC3)C2)N1c1cccnc1 (stereo not drawn),-8.29% (inactive),–
COc1ccccc1CNC(=O)Nc1cccs1,–,21.7 µM (active)
O=C1Nc2ccccc2C12CCN(Cc1ccccc1)C2 (stereo not drawn),-20.4% (inactive),–
CCOC(=O)Cn1c(=O)n(-c2ccccc2OC)c2nc(-c3cccc(F)c3)nc(C(N)=O)c21,–,4.4 µM (active)
CCC(=O)N1Cc2ccccc2CC2(CCN(Cc3ccncc3)CC2)C1,1.87% (inactive),–
N[C@@H]1CC[C@H](C(=O)N2CCC(c3nccn3Cc3ccncc3)CC2)C1,-14.6% [at 64.5 µM] (inactive),–
O=C1Nc2ccccc2CC12CN(CC1CCCC1)C2,13.7% (inactive),–
O=C1NCc2ccccc2CC12CCN(Cc1ccc(Br)cc1)C2 (stereo not drawn),–,17.5 µM (active)
CCC(=O)NC(c1cc(Cl)c2cccnc2c1O)C1CC1 (stereo not drawn),–,12.2 µM (active)
